Assay results published in the supplement of paper PMC7411054.

Assays:
Conditions in all cases: treatment time: 24 h
HepG2-ACTB-RAB5A = assay: lowest phenotypically active concentration; higher = less potent
Procedure, shortened: (§1)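 Cells from fifteen gene-edited reporter lines (A549, HepG2 and WPMY1) were treated for 24 h at 0.3, 1, 3 or 9 µM and imaged live, four wells per condition. Features were normalised per well to solvent control wells. A condition deviated if ≥3 of 4 wells passed the 95th percentile of control Euclidean distances and was reproducible if its median replicate Pearson correlation beat the 95th percentile of non-replicates; phenotypic activity needed both.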

HepG2-CANX-COX4 = assay: as above
Procedure, shortened: as §1

HepG2-TP53BP1-CLTA = assay: as above
Procedure, shortened: as §1

HepG2-TUBA1B-RELA = assay: as above
Procedure, shortened: as §1

WPMY1-ACTB-RAB5A [1] = assay: as above
Procedure, shortened: as §1

WPMY1-CANX-COX4 = assay: as above
Procedure, shortened: as §1

WPMY1-GM130-SQSTM1 = assay: as above
Procedure, shortened: as §1

WPMY1-TP53BP1-CLTA = assay: as above
Procedure, shortened: as §1

WPMY1-TUBA1B-RELA = assay: as above
Procedure, shortened: as §1

WPMY1-ACTB-RAB5A [2] = assay: phenotypically active (imaging signature differs from DMSO and reproducible) at any of 0.3-9 uM (binary (1 = active, 0 = inactive)); higher = active
Procedure, shortened: as §1

Row | Structure (SMILES) | lowest phenotypically active concentration (HepG2-ACTB-RAB5A) [µM] | lowest phenotypically active concentration (HepG2-CANX-COX4) [µM] | lowest phenotypically active concentration (HepG2-TP53BP1-CLTA) [µM] | lowest phenotypically active concentration (HepG2-TUBA1B-RELA) [µM] | lowest phenotypically active concentration (WPMY1-ACTB-RAB5A [1]) [µM] | lowest phenotypically active concentration (WPMY1-CANX-COX4) [µM] | lowest phenotypically active concentration (WPMY1-GM130-SQSTM1) [µM] | lowest phenotypically active concentration (WPMY1-TP53BP1-CLTA) [µM] | lowest phenotypically active concentration (WPMY1-TUBA1B-RELA) [µM] | phenotypically active (WPMY1-ACTB-RAB5A [2])
1 | CC(=O)c1c(C)c2cnc(Nc3ccc(N4CCNCC4)cn3)nc2n(C2CCCC2)c1=O | ≤ 0.3 | ≤ 0.3 | ≤ 0.3 | ≤ 0.3 | 9 | 3 | 9 | 9 | 9 | 1 (active)
2 | N#Cc1c(C2CCNCC2)cc(-c2c(O)cccc2OCC2CC2)nc1N | 9 | 9 | 9 | 9 | 3 | 3 | 9 | 9 | 9 | 1 (active)
3 | CC(=O)O[C@@]12CO[C@@H]1C[C@H](O)[C@@]1(C)C(=O)[C@H](O)C3=C(C)[C@@H](OC(=O)[C@H](O)[C@@H](NC(=O)OC(C)(C)C)c4ccccc4)C[C@](O)([C@@H](OC(=O)c4ccccc4)[C@H]21)C3(C)C [Docetaxel] | ≤ 0.3 | ≤ 0.3 | ≤ 0.3 | ≤ 0.3 | ≤ 0.3 | ≤ 0.3 | ≤ 0.3 | ≤ 0.3 | ≤ 0.3 | 1 (active)
4 | O=C(CCCCCN1C(=O)c2cccc3cccc(c23)C1=O)NO [Scriptaid] | ≤ 0.3 | 1 | ≤ 0.3 | ≤ 0.3 | 1 | 1 | 1 | 1 | 1 | 1 (active)
5 | COc1cc(N2CCN(C)CC2)ccc1Nc1nccc(-c2cn(C)c3cnccc23)n1 | 3 | 1 | 1 | 1 | 1 | ≤ 0.3 | 1 | 1 | 1 | 1 (active)
6 | CC[C@H](CO)Nc1nc(NCc2ccc(-c3ccccn3)cc2)c2ncn(C(C)C)c2n1 | ≤ 0.3 | ≤ 0.3 | ≤ 0.3 | ≤ 0.3 | ≤ 0.3 | ≤ 0.3 | ≤ 0.3 | ≤ 0.3 | ≤ 0.3 | 1 (active)
7 | C[C@@H](Oc1cc(-n2cnc3ccc(CN4CCN(C)CC4)cc32)sc1C(N)=O)c1ccccc1C(F)(F)F | ≤ 0.3 | ≤ 0.3 | ≤ 0.3 | ≤ 0.3 | ≤ 0.3 | 3 | ≤ 0.3 | ≤ 0.3 | ≤ 0.3 | 1 (active)
8 | COc1cc(/C=C/c2ccc(OC)cc2OC)cc(OC)c1 | 3 | 3 | 3 | 3 | 1 | 1 | 1 | 1 | 1 | 1 (active)
9 | CO[C@H]1C[C@@H]2CC[C@@H](C)[C@@](O)(O2)C(=O)C(=O)N2CCCC[C@H]2C(=O)O[C@H]([C@H](C)C[C@@H]2CC[C@@H](OC(=O)C(C)(CO)CO)[C@H](OC)C2)CC(=O)[C@H](C)C=C(C)[C@@H](O)[C@@H](OC)C(=O)[C@H](C)C[C@H](C)C=CC=CC=C1C [Temsirolimus] | ≤ 0.3 | 1 | ≤ 0.3 | 1 | ≤ 0.3 | ≤ 0.3 | ≤ 0.3 | ≤ 0.3 | 3 | 1 (active)
